The values that follow come from PubChem BioAssay AID2017 (National Center for Advancing Translational Sciences (NCATS), 2009).

The target in the test is 4-diphosphocytidyl-2-C-methyl-D-erythritol kinase, chloroplastic (Arabidopsis thaliana) (UniProt O81014). The test is described as follows: Confirmatory Assay for Inhibitors of Human Galactokinase (GALK): CDP-Me assay counterscreen. The note with it: ATP depletion, Kinase-Glo luminescence. The text has this: NIH Molecular Libraries Probe Production Centers Network [MLPCN] NIH Chemical Genomics Center [NCGC] MLPCN Grant: R03 MH085689-01 Assay Submitter (PI): Kent Lai (University of Utah School of Medicine, 50 N Mario Capecchi Drive, Salt Lake City, UT 84132) NCGC Assay Overview The GHMP kinase family is a unique class of important enzymes that plays an essential role in many metabolic processes. It contains more than 170 protein members among which are the galactokinase (GALK) and the CMK enzymes. GALK plays a crucial role in galactose processing and is a potential therapeutic target for Classic Galactosemia (OMIM: 230400). CMK is involved for the non-mevalonate synthesis of isoprenoids precursors and natural products like sterols or ubiquinones which are important to many biological functions. […]
Sequence of 4-diphosphocytidyl-2-C-methyl-D-erythritol kinase, chloroplastic (Arabidopsis thaliana) (O81014 whole entry, looked up): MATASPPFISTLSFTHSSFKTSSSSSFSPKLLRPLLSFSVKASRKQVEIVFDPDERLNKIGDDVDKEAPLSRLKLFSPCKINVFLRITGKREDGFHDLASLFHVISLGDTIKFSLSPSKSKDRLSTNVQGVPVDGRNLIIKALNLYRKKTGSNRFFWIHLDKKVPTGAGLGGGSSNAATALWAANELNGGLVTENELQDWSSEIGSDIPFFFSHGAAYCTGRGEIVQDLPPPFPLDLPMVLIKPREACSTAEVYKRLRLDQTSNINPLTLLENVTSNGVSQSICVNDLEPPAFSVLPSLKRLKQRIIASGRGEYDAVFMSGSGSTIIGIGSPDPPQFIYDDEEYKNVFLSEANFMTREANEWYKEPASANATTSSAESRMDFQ
NCGC Assay Protocol Summary: Three uL/well of substrate solution (15 uM ATP, 30 uM CDP-ME, 20 mM HEPES pH8.0, 5 mM MgCl2, 40 mM KCl, 1 mM DTT, 0.01% BSA final concentration) was dispensed into 1536-well, assay plates (Greiner, solid white medium-binding plates) with Aurora Discovery BioRAPTR Flying Reagent Dispenser (FRD; Beckton-Dickenson). […] After 1 min, luminescence was detected with the ViewLux plate reader (Perkin Elmer, Waltham, MA) using a 1 sec exposure time and 2x binning settings.
(Counterscreens check selectivity or assay interference.)

SMILES strings stand for the structures. Inconclusive results are not listed. The source made the active and inactive calls. Calls come from the whole dose curve; as a rule, active = well fitted curve in the direction sought with a large enough effect; inconclusive = small, poorly fitted or top-dose-only effect, or another doubt; inactive = no such curve, though single readings can be large or run the other way.

For the molecule `COc1cc(/C=C2\C(=N)N3N=C(S(=O)(=O)CC(C)C)SC3=NC2=O)ccc1OC(=O)c1ccco1`, the Potency was 29.8 µM (active).
